LASV entry inh = Lassa virus entry inhibition; Lassa virus pseudotype entry inhibition, cell reporter; Potency, µM (series often up to 37.9 µM), for the others: top-dose activity change, negative = inhibition, usual class: inhibitors; actives 1.2% (n = 300,000); calls by dose curve; tested in HEK293 cells; further: potency means the concentration at half of the fitted maximal effect; nearly all actives have a fitted effect of over 50% in size
HCMV inh = inhibitors of human cytomegalovirus | activity change, negative = inhibition, % at 57.5 µM | HFF cells, HCMV-luciferase reporter, 72 h; stronger effect = lower value | actives 4.5% (n = 410,000) | AID 1259415; in the data active means activity change below about -60%; inconclusive means no clear call, values can overlap the other calls; inactive means above about -39%
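Two compound doses tested in HFFs infected with HCMV-luciferase, MOI 1 PFU/cell, 72 h at 37C. Lysate luminescence read with OneGlo; data normalized against buffer-only and 10uM Salinomycin inhibitor controls.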
MARV entry inh = inhibitors of Marburg virus binding or cell entry. AID 540276. Marburg virus pseudotyped entry inhibition, cell reporter. Potency, µM (titrated, usually from 37.8 µM), for inactives: at the top dose activity change, negative = inhibition, actives largely listed as inhibitors. actives 1.8% (n = 300,000); calls by dose curve; tested in HEK293 cells; further: potency means the concentration at half of the fitted maximal effect
FMDV antiviral = blocks foot and mouth disease virus. FMDV antiviral cell-based qHTS. Potency, µM (doses to about 57.9 µM), for inactives: at the highest dose activity change, negative = inhibition, actives largely listed as inhibitors. actives 1.2% (n = 410,000); calls by dose curve; tested in HEK293T cells; further: read-out not given here; potency means the concentration at half of the fitted maximal effect; nearly all actives have a fitted effect of over 45% in size
HCV inhibitor = inhibitors of hepatitis C virus infection | Huh7.5.1 HCVcc-Cre infection, luciferase reporter, 44 h | Potency, µM (titrated, usually from 41.8 µM), for inactives: top-dose activity change, negative = inhibition, usual class: inhibitors | actives 3.4% (n = 340,000) | AID 651820; active means well fitted inhibition curve with a large enough effect; inconclusive means small, poorly fitted or top-dose-only effect, or another doubt; inactive means no such curve, though single readings can be large or run the other way; further: potency means the concentration at half of the fitted maximal effect
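Antiviral activity was scored by luciferase reporter output from cells infected with HCVcc-Cre (~0.5 moi) in presence of compound, 44 h infection period, cells seeded 1,000/well 4 h prior.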
* hit, by the source's call; [ ] = remark or other dose. Shown are actives, neighbours in structure and some others; about 7.9% of the full set was active somewhere. On the % scale 0 is the no-effect control and ±100 the full control effect.

`CCCCN(C)CC(O)Cn1cc(/C=C/C(=O)c2ccc(OCC)cc2)c2ccccc21` (stereo not given) gave LASV entry inh inconclusive, HCMV inh -107*, MARV entry inh inconclusive and FMDV antiviral -21%.
Screening COc1ccc(NC(=O)c2ccc(COCC(F)(F)F)cc2)cc1OC returned LASV entry inh 0%, HCMV inh -24, MARV entry inh inconclusive, FMDV antiviral -19% and HCV inhibitor -28%.
`CSc1ncc2c(n1)-c1cc(C)ccc1SC2` gave LASV entry inh -11%, HCMV inh -98*, MARV entry inh inconclusive, FMDV antiviral -10% and HCV inhibitor 8.9µM*.
Screening CN(C)c1ccc(CN(C(=O)c2ccc(Cl)c([N+](=O)[O-])c2)C2CCS(=O)(=O)C2)cc1 (stereo not given) returned LASV entry inh inconclusive, HCMV inh -2, MARV entry inh 11µM*, FMDV antiviral -15% and HCV inhibitor inconclusive.
For Cc1ccc(NC(=O)CN2C(=O)COc3ccc(S(=O)(=O)N4CCCCCC4)cc32)cc1Cl the results were LASV entry inh inconclusive, HCMV inh -84* and FMDV antiviral -19%.
`COc1ccc(C(=O)CSc2nc3ccccc3n2CC(=O)c2ccccc2)cc1` gave LASV entry inh -1%, HCMV inh -66*, MARV entry inh -11% and HCV inhibitor inconclusive.
`COc1ccc([N+](=O)[O-])cc1Nc1ncnc2ccccc12` gave LASV entry inh -1%, HCMV inh -62*, MARV entry inh -5%, FMDV antiviral -16% and HCV inhibitor inconclusive.
Screening COCCOC(=O)c1[nH]c2c(c1C)C(=O)CC(c1cc(OC)c(OC)c(OC)c1)C2 (stereo not given) returned LASV entry inh inconclusive, HCMV inh -4, MARV entry inh 10µM*, FMDV antiviral inconclusive and HCV inhibitor 13µM*.
CN(C)CCCN(C(=O)c1ccc2c(c1)CCCC2)c1nc2ccc(Cl)cc2s1 was read as LASV entry inh inconclusive, HCMV inh -79*, MARV entry inh inconclusive, FMDV antiviral 28µM* and HCV inhibitor 7.9µM*.
For CCOC(=O)c1cc(-c2cccs2)nc2c1c(C)nn2-c1ccccn1 the results were LASV entry inh -14%, HCMV inh -86*, MARV entry inh inconclusive, FMDV antiviral -14% and HCV inhibitor 10µM*.
COc1ccc(C(=O)c2c(-c3ccc(OC)cc3)oc3ccccc23)cc1 was read as HCMV inh 14, FMDV antiviral 0% and HCV inhibitor -56%.
Screening Cc1cccc(N2CCN(S(=O)(=O)c3ccc4c(c3)CC(C)N4C(=O)C3CC3)CC2)c1C (stereo not given) returned HCMV inh -61*, FMDV antiviral inconclusive and HCV inhibitor inconclusive.
For O=C(CSc1ccc2c(c1)OCCO2)Nc1ccc(Cl)cn1 the results were LASV entry inh inconclusive, HCMV inh -86*, MARV entry inh 9%, FMDV antiviral -3% and HCV inhibitor -22%.
COc1cccc(CN2c3ccc(Br)cc3C(=O)CS2(=O)=O)c1 was read as HCMV inh -17, FMDV antiviral 3% and HCV inhibitor inconclusive.
COc1ccc(S(=O)(=O)N(Cc2nc(-c3ccccc3)no2)C2CCCCC2)cc1 was read as LASV entry inh -15%[46.1 µM], HCMV inh inconclusive, MARV entry inh 12%[46.1 µM] and FMDV antiviral 12%.
Screening CCc1ccc(CNC(=O)c2cc3c(C)nc4ccccc4c3o2)cc1 returned HCMV inh -64*, FMDV antiviral inconclusive and HCV inhibitor 11µM*.
Screening CC(=O)Oc1c(S(=O)(=O)c2ccc(C)cc2)c(C)nn1C(C)(C)C returned LASV entry inh inconclusive, HCMV inh 12, MARV entry inh inconclusive, FMDV antiviral -19% and HCV inhibitor 26%.
Screening COc1ccc(C(=O)NCCn2ccc3ccccc32)cc1 returned LASV entry inh inconclusive, HCMV inh -25, MARV entry inh inconclusive, FMDV antiviral -4% and HCV inhibitor -4%.
`N=c1c2c(n(Cc3ccc(Cl)cc3Cl)c3c1CCC3)CCCC2` gave LASV entry inh 4µM*, MARV entry inh inconclusive, FMDV antiviral -1% and HCV inhibitor 10µM*.
CCCCCCC(C)n1[nH]c(=O)c2c(C)cc(=O)[nH]c21 (stereo not given) was read as LASV entry inh -18%, HCMV inh -70*, MARV entry inh inconclusive, FMDV antiviral inconclusive and HCV inhibitor -13%.
CN1CCN(c2nc3c(c(=O)[nH]c(=O)n3C)n2Cc2cccc(Br)c2)CC1 was read as HCMV inh -19, FMDV antiviral -14% and HCV inhibitor 6%.
Screening Nc1ccc2c3c(cccc13)C(=O)N(c1ccccc1)C2=O returned LASV entry inh inconclusive, HCMV inh 21, MARV entry inh 23%[46.1 µM], FMDV antiviral 11% and HCV inhibitor -22%.
Screening CNc1snc(C)c1C(=O)OC(C)C(=O)c1ccc(F)cc1 (stereo not given) returned HCMV inh -79*, FMDV antiviral inconclusive and HCV inhibitor 11µM*.
O=C(Cn1nnc(-c2ccc(F)cc2)n1)Nc1cccc(S(=O)(=O)N2CCCC2)c1 was read as HCMV inh -60*, FMDV antiviral -25% and HCV inhibitor 22µM*.
`COc1ccc(-c2c([C@H]3[C@@H]4C=CCC[C@@]4(C)C(=O)N3Cc3ccccc3)ccc3ccccc23)cc1OC` gave HCMV inh -60*, FMDV antiviral inconclusive and HCV inhibitor -13%[8.37 µM].
`Clc1cccc(Nc2nccc3[nH]c(-c4ccncc4)nc23)c1` gave HCMV inh -5.
`CC(=O)Nc1ccc(C(=O)OCCc2ccccc2)cc1` gave LASV entry inh 14%[46.1 µM], HCMV inh 2, MARV entry inh 2%[46.1 µM], FMDV antiviral 26% and HCV inhibitor 1%.
Screening CC1(C(=O)Nc2ccc3c(c2)OCCO3)CCC(=O)N1C1CC1 (stereo not given) returned HCMV inh -100* and FMDV antiviral -10%.
For COc1ccc(C2/C=C\CN(C(=O)c3ccccc3)[C@H](Cc3ccccc3)C(=O)N2Cc2ccc(F)cc2)cc1 (stereo not given in full) the results were HCMV inh -63*, FMDV antiviral inconclusive and HCV inhibitor inconclusive.
O=C(NCc1ccco1)c1cccc2c(-c3ccc(F)c(F)c3)coc12 was read as HCMV inh 33 and FMDV antiviral 29%.
`COC(=O)C1(O)CC(c2ccccc2)C(C(=O)c2ccccc2)N1c1ccc(F)cc1` (stereo not given) gave HCMV inh -30.
CC1=C(C(=O)Nc2ccc(Cl)cc2)C(c2cccs2)n2nc(SCc3cccc(Cl)c3)nc2N1 (stereo not given) was read as LASV entry inh -6%[46.1 µM], HCMV inh 1, MARV entry inh -4%[46.1 µM] and FMDV antiviral 15%.
`CCOC(=O)c1sc(NC(=O)c2ccc(OC)cc2)nc1C` gave LASV entry inh 9%[46.1 µM], HCMV inh -24, MARV entry inh 10%[46.1 µM], FMDV antiviral 41% and HCV inhibitor inconclusive.
